According to PubChem BioAssay (NCI):
About 83,000 compounds went through this panel and 20% of them were active in at least one assay; those are over-represented in the sample as a whole.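 96-well plates, one dose, 48 hours. Percent growth reported; active if below 10.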 Values without a mark were called inactive. The source made the active and inactive calls.

What was measured:
Assay in all cases: NCI-60 one-dose screen, 48 h (100 = growth as untreated, 0 = no growth, -100 = all killed)
Details in all cases: 10 µM unless noted
DU-145 prostate = system: DU-145 prostate
K-562 leukemia = system: K-562 leukemia
MALME-3M melanoma = system: MALME-3M melanoma
MDA-MB-231 breast = system: MDA-MB-231 breast
RXF 393 renal = system: RXF 393 renal
SF-268 CNS = system: SF-268 CNS
SF-295 CNS = system: SF-295 CNS
SF-539 CNS = system: SF-539 CNS
UACC-257 melanoma = system: UACC-257 melanoma
M14 melanoma = system: M14 melanoma
HCT-15 colon = system: HCT-15 colon
HT29 colon = system: HT29 colon
SNB-75 CNS = system: SNB-75 CNS
SNB-19 CNS = system: SNB-19 CNS
U251 CNS = system: U251 CNS
PC-3 prostate = system: PC-3 prostate
SK-MEL-5 melanoma = system: SK-MEL-5 melanoma
UACC-62 melanoma = system: UACC-62 melanoma
SK-MEL-28 melanoma = system: SK-MEL-28 melanoma
LOX IMVI melanoma = system: LOX IMVI melanoma

C/C(=C\CCc1ccsc1)CC/C=C(\C)CCCN1CCSCC1
growth (DU-145 prostate): 96.6%
growth (K-562 leukemia): 61.9%
growth (MALME-3M melanoma): 98.4%
growth (MDA-MB-231 breast): 85.9%
growth (RXF 393 renal): 98.1%
growth (SF-268 CNS): 103%
growth (SF-295 CNS): 82%
growth (SF-539 CNS): 89.9%
growth (UACC-257 melanoma): 94.6%
growth (M14 melanoma): 96.2%
growth (HCT-15 colon): 82.5%
growth (HT29 colon): 88.1%
growth (SNB-75 CNS): 101%
growth (SNB-19 CNS): 96.1%
growth (U251 CNS): 88.5%
growth (PC-3 prostate): 80.4%
growth (SK-MEL-5 melanoma): 77.2%
growth (UACC-62 melanoma): 77%
growth (SK-MEL-28 melanoma): 94.6%

CC(C)N(Cc1ccccc1)c1c(S)ssc1=S
growth (DU-145 prostate): 10.7%
growth (K-562 leukemia): 15.1%
growth (MALME-3M melanoma): -4.76% (active)
growth (MDA-MB-231 breast): 2.92% (active)
growth (RXF 393 renal): -17.4% (active)
growth (SF-268 CNS): 28.8%
growth (SF-295 CNS): -5.63% (active)
growth (SF-539 CNS): 2.54% (active)
growth (UACC-257 melanoma): 5.96% (active)
growth (M14 melanoma): 17.6%
growth (HCT-15 colon): 10.4%
growth (HT29 colon): 3.11% (active)
growth (SNB-75 CNS): -2.3% (active)
growth (SNB-19 CNS): 20.9%
growth (U251 CNS): 5.51% (active)
growth (PC-3 prostate): 1.17% (active)
growth (SK-MEL-5 melanoma): -75.9% (active)
growth (UACC-62 melanoma): 34.1%
growth (SK-MEL-28 melanoma): 21.8%

C/C(=C\CCc1ccoc1)CC/C=C(\C)CCCN1CCSCC1
growth (DU-145 prostate): 92.9%
growth (K-562 leukemia): 56.6%
growth (MALME-3M melanoma): 104%
growth (MDA-MB-231 breast): 80%
growth (RXF 393 renal): 78.8%
growth (SF-268 CNS): 96.4%
growth (SF-295 CNS): 46.9%
growth (SF-539 CNS): 92.1%
growth (UACC-257 melanoma): 61.1%
growth (M14 melanoma): 81.6%
growth (HCT-15 colon): 43.3%
growth (HT29 colon): 45.8%
growth (SNB-75 CNS): 93.4%
growth (SNB-19 CNS): 87.8%
growth (U251 CNS): 76.7%
growth (PC-3 prostate): 84.3%
growth (SK-MEL-5 melanoma): 37.8%
growth (UACC-62 melanoma): 75.3%
growth (SK-MEL-28 melanoma): 88.7%

CCNCCCn1c2c(c3ccc(F)cc3c1=O)C(=O)c1cc(OC)cnc1-2
growth (DU-145 prostate): -2.92% (active)
growth (K-562 leukemia): 1.44% (active)
growth (MALME-3M melanoma): -68.7% (active)
growth (MDA-MB-231 breast): 3.91% (active)
growth (RXF 393 renal): -80.8% (active)
growth (SF-268 CNS): 1.76% (active)
growth (SF-295 CNS): -21% (active)
growth (SF-539 CNS): -25.7% (active)
growth (UACC-257 melanoma): -20.4% (active)
growth (M14 melanoma): -25.9% (active)
growth (HCT-15 colon): 2.25% (active)
growth (HT29 colon): -14.9% (active)
growth (SNB-75 CNS): -18.2% (active)
growth (SNB-19 CNS): 12.1%
growth (U251 CNS): -25.8% (active)
growth (PC-3 prostate): -3.56% (active)
growth (UACC-62 melanoma): -34.5% (active)
growth (LOX IMVI melanoma): -64.9% (active)
growth (SK-MEL-28 melanoma): 8.91% (active)

O=C1C=CC(=O)N1c1ccccn1
growth (DU-145 prostate): 111%
growth (K-562 leukemia): 94.5%
growth (MALME-3M melanoma): 124%
growth (MDA-MB-231 breast): 102%
growth (RXF 393 renal): 126%
growth (SF-268 CNS): 99.1%
growth (SF-295 CNS): 105%
growth (SF-539 CNS): 99.8%
growth (UACC-257 melanoma): 105%
growth (M14 melanoma): 105%
growth (HCT-15 colon): 97.7%
growth (HT29 colon): 115%
growth (SNB-75 CNS): 89.3%
growth (SNB-19 CNS): 96.6%
growth (U251 CNS): 110%
growth (PC-3 prostate): 99.4%
growth (SK-MEL-5 melanoma): 111%
growth (UACC-62 melanoma): 95%
growth (SK-MEL-28 melanoma): 115%

O=C(NC1CCCCC1)c1ccc(Nc2ncnc3c2cnn3-c2ccccc2)cc1
growth (DU-145 prostate): 54.6%
growth (K-562 leukemia): 73.2%
growth (MALME-3M melanoma): 2.93% (active)
growth (MDA-MB-231 breast): 8.76% (active)
growth (RXF 393 renal): 62.2%
growth (SF-268 CNS): 36.9%
growth (SF-295 CNS): 73.4%
growth (SF-539 CNS): 43.7%
growth (UACC-257 melanoma): 56.5%
growth (M14 melanoma): 69.1%
growth (HCT-15 colon): 66.6%
growth (HT29 colon): 70.2%
growth (SNB-75 CNS): -20.3% (active)
growth (SNB-19 CNS): 48.7%
growth (U251 CNS): 40.2%
growth (PC-3 prostate): 53.3%
growth (SK-MEL-5 melanoma): 75.4%
growth (UACC-62 melanoma): 63.9%
growth (SK-MEL-28 melanoma): 62.2%

CCOC(=O)/C(=C/CC/C(C)=C/CC/C(C)=C/CCc1ccoc1)CC(=O)N1CCCCC1
growth (DU-145 prostate): 62.8%
growth (K-562 leukemia): 18.1%
growth (MALME-3M melanoma): 15.2%
growth (MDA-MB-231 breast): -21.9% (active)
growth (RXF 393 renal): 77.8%
growth (SF-268 CNS): 66.4%
growth (SF-295 CNS): 33%
growth (SF-539 CNS): 76.3%
growth (UACC-257 melanoma): 12.7%
growth (M14 melanoma): 31.4%
growth (HCT-15 colon): 69.2%
growth (HT29 colon): 55.5%
growth (SNB-75 CNS): 82.6%
growth (SNB-19 CNS): 36%
growth (U251 CNS): 66.6%
growth (PC-3 prostate): 28.7%
growth (SK-MEL-5 melanoma): 9% (active)
growth (UACC-62 melanoma): 23.8%
growth (SK-MEL-28 melanoma): 36.8%

O=Cc1ncc(-c2ccc(C(F)(F)F)cc2)c(NC2CCCCCC2)n1
growth (DU-145 prostate): -92.9% [100 µM] (active)
growth (K-562 leukemia): -50.2% [100 µM] (active)
growth (MALME-3M melanoma): -92% [100 µM] (active)
growth (MDA-MB-231 breast): -87.8% [100 µM] (active)
growth (RXF 393 renal): -80.2% [100 µM] (active)
growth (SF-268 CNS): -83.9% [100 µM] (active)
growth (SF-295 CNS): -86.3% [100 µM] (active)
growth (SF-539 CNS): -96.8% [100 µM] (active)
growth (UACC-257 melanoma): -92% [100 µM] (active)
growth (M14 melanoma): -91.6% [100 µM] (active)
growth (HCT-15 colon): -79% [100 µM] (active)
growth (HT29 colon): -80.8% [100 µM] (active)
growth (SNB-75 CNS): -15.7% [100 µM] (active)
growth (SNB-19 CNS): -47.6% [100 µM] (active)
growth (U251 CNS): -98.2% [100 µM] (active)
growth (PC-3 prostate): -81.7% [100 µM] (active)
growth (SK-MEL-5 melanoma): 5.66% [100 µM] (active)
growth (UACC-62 melanoma): -90.1% [100 µM] (active)
growth (LOX IMVI melanoma): -73.4% [100 µM] (active)
growth (SK-MEL-28 melanoma): -71.4% [100 µM] (active)
